Screening data deposited in PubChem by The Scripps Research Institute Molecular Screening Center.
CHO-K1 Ca ag: nonselective activator or artifact in parental CHO-K1 cells; activation, % at 3 µM; hit rate 0.48% among 360,000; AID 602248; Fluo-8 calcium fluorescence; scaled to maximal ATP response, vehicle zero; in the data active = activation above about 15%;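 note: untransfected CHO-K1 host cells lacking M1 receptor as counterscreen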
CHO-K1 Ca antag: M1 antagonist counterscreen hit in parental CHO-K1 cells; inhibition, % at 3 µM; ATP-induced calcium, Fluo-8 fluorescence; hit rate 0.6% among 360,000;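 active = inhibition above a per-plate cutoff, the plate's mean sample inhibition plus 3 SD, cut at about 24% in these data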;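 note: 0% = DMSO plus EC80 ATP and 100% = DMSO alone without ATP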
CHRM1 agonist: agonists of human M1 muscarinic receptor | activation, % at 3 µM | CHO-K1 hM1, Fluo-8 calcium fluorescence, agonist mode; 0% DMSO, 100% acetylcholine EC100 | hit rate 0.33% among 360,000;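 active = activation above the run's mean compound activation plus 3 SD, cut at about 16% in these data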;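 note: peak over basal fluorescence ratio within a 140 s kinetic read after compound addition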
Target sequence (P11229 whole entry, looked up): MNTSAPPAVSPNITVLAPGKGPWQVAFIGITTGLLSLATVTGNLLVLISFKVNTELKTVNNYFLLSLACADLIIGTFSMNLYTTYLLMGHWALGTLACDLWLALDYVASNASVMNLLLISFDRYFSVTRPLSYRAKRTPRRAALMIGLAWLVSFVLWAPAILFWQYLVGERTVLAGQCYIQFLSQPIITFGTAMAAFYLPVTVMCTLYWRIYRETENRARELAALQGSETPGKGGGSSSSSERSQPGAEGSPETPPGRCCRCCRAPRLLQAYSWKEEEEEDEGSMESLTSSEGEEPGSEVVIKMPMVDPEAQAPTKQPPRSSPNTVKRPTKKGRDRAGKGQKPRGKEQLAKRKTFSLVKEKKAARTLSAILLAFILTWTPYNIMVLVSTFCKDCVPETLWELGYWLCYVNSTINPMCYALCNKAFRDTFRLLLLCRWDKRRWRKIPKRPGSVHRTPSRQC
CHRM1 antagonist: blocks human M1 muscarinic receptor; hit rate 1.3% among 360,000; inhibition, % at 3 µM; P11229; CHO-K1 hM1, Fluo-8 calcium fluorescence, ACh EC80 antagonist;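 active = percent inhibition above its own plate's cutoff, namely the mean of that plate's compound wells plus 3 SD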;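 note: peak over basal fluorescence ratio during 140 s after agonist addition; 0% = ACh EC80 plus DMSO and 100% = DMSO alone without agonist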
CHO-K1 Ca PAM: counter-screen for M1 PAMs: effect in parental CHO-K1 cells; ATP EC20, Fluo-8 calcium fluorescence; 0% at ATP EC20, 100% at ATP max; activation, % at 3 µM; hit rate 0.02% among 360,000;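 active = activation above the run cutoff, the mean activation of all test compounds plus 3 SD, cut at about 40% in these data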;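 note: peak over basal fluorescence ratio in a 140 s read after ATP addition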
CHRM1 PAM: potentiates human M1 receptor response to acetylcholine; CHO-K1 hM1, Fluo-8 calcium fluorescence, ACh EC20; 0% = ACh EC20, 100% = maximal ACh; activation, % at 3 µM; hit rate 0.088% among 360,000; in the data active = activation above about 19%, passing the limit was not always enough
An asterisk follows results filed as active. Only some compounds are listed: those with a hit (about 2.3% of all), similar ones and a draw of the others.

What do the screens show for `CC(CN1CCN(CCOCCO)CC1)CN1c2ccccc2Sc2ccc(Cl)cc21` (configuration not stated)?
CHO-K1 Ca ag: 6; CHO-K1 Ca antag: -2; CHRM1 agonist: 0; CHRM1 antagonist: 56*; CHO-K1 Ca PAM: 9; CHRM1 PAM: -28

What do the screens show for `COC(=O)Cn1c(=O)n(CCc2ccccc2)c(=O)c2c3c(sc21)CCCC3`?
CHO-K1 Ca ag: 0; CHO-K1 Ca antag: -16; CHRM1 agonist: -9; CHRM1 antagonist: 77*; CHO-K1 Ca PAM: 19; CHRM1 PAM: -22

How did Cc1ccc(N2C(=O)N(Cc3ccccc3C)c3ccccc3S2(=O)=O)cc1 do in these assays?
CHO-K1 Ca ag: 7; CHO-K1 Ca antag: -3; CHRM1 agonist: -4; CHRM1 antagonist: 12; CHO-K1 Ca PAM: 17; CHRM1 PAM: -11

How did CCc1ccc2c(c1)C(c1ccc([N+](=O)[O-])cc1)=NNC(c1ccc(C)cc1)=N2 do in these assays?
CHO-K1 Ca ag: 18*; CHO-K1 Ca antag: 11; CHRM1 agonist: -8; CHRM1 antagonist: 3; CHO-K1 Ca PAM: 16; CHRM1 PAM: -1

Results for CCn1c(=S)sc2c(=O)n(CC(=O)Nc3cc(OC)ccc3OC)c(C)nc21 ?
CHO-K1 Ca ag: 2; CHO-K1 Ca antag: -1; CHRM1 agonist: -3; CHRM1 antagonist: -4; CHO-K1 Ca PAM: -7; CHRM1 PAM: 6

How did COc1cccc2c(=O)n(CC(=O)Nc3ccccc3)ccc12 do in these assays?
CHO-K1 Ca ag: -1; CHO-K1 Ca antag: 10; CHRM1 agonist: -3; CHRM1 antagonist: 0; CHO-K1 Ca PAM: 14; CHRM1 PAM: 2

Results for CCN1C(=NCCN2CCOCC2)N[C@@H](c2ccccc2)C(C(=O)OC)=C1C ?
CHO-K1 Ca ag: -1; CHO-K1 Ca antag: 26*; CHRM1 agonist: -10; CHRM1 antagonist: 5; CHO-K1 Ca PAM: -21; CHRM1 PAM: -10

How did Cc1ccccc1CSc1nnc(-c2ccncc2)o1 do in these assays?
CHO-K1 Ca ag: 24*; CHO-K1 Ca antag: 3; CHRM1 agonist: -6; CHRM1 antagonist: 11; CHO-K1 Ca PAM: 2; CHRM1 PAM: -12

Results for CCOC(=O)c1cc(C(C)(C)C)n(CCCN2CCOCC2)c1C ?
CHO-K1 Ca ag: 1; CHO-K1 Ca antag: -14; CHRM1 agonist: -3; CHRM1 antagonist: -10; CHO-K1 Ca PAM: 17; CHRM1 PAM: 5

Results for COc1ccc(NC(=O)CSc2nc3c(c(=O)[nH]2)CCC3)cc1OC ?
CHO-K1 Ca ag: 0; CHO-K1 Ca antag: -7; CHRM1 agonist: -1; CHRM1 antagonist: -24; CHO-K1 Ca PAM: 16; CHRM1 PAM: 0

How did O=C(CS(=O)CC(=O)N(CC(=O)NC1CCCC1)C1CCCC1)Nc1ccc(F)cc1 (configuration not stated) do in these assays?
CHO-K1 Ca ag: 2; CHO-K1 Ca antag: 5; CHRM1 agonist: -4; CHRM1 antagonist: 12; CHO-K1 Ca PAM: -5; CHRM1 PAM: 28*

What do the screens show for `Cc1cc(NC(=O)CSc2cc(Cl)ccc2Cl)n(-c2ccccc2)n1`?
CHO-K1 Ca ag: 3; CHO-K1 Ca antag: 25*; CHRM1 agonist: -8; CHRM1 antagonist: 1; CHO-K1 Ca PAM: -4; CHRM1 PAM: -6

Results for O=C(O)COc1ccc(F)cc1Br ?
CHO-K1 Ca ag: 1; CHO-K1 Ca antag: -4; CHRM1 agonist: -4; CHRM1 antagonist: -3; CHO-K1 Ca PAM: 8; CHRM1 PAM: 3

How did CCc1nc2ccc(C(=O)N3CCCCC3)cn2c1N(C)CCCc1ccccc1 do in these assays?
CHO-K1 Ca ag: 1; CHO-K1 Ca antag: -8; CHRM1 agonist: -8; CHRM1 antagonist: 69*; CHO-K1 Ca PAM: 5; CHRM1 PAM: -25

What do the screens show for `CCOC(=O)C1=C(C)NC(=O)/C1=C\N(C)C`?
CHO-K1 Ca ag: 0; CHO-K1 Ca antag: 28*; CHRM1 agonist: -2; CHRM1 antagonist: 12; CHO-K1 Ca PAM: -15; CHRM1 PAM: -11

What do the screens show for `Cc1cc(C)c(CN2CCN(C(=O)Cn3cnc4c(NCc5ccccc5)ncnc43)CC2)c(C)c1`?
CHO-K1 Ca ag: 1; CHO-K1 Ca antag: 25*; CHRM1 agonist: -1; CHRM1 antagonist: 1; CHO-K1 Ca PAM: -10; CHRM1 PAM: 1

How did Cc1onc(-c2ccccc2)c1C(=O)NNC(=O)c1ccccc1O do in these assays?
CHO-K1 Ca ag: 1; CHO-K1 Ca antag: -10; CHRM1 agonist: -3; CHRM1 antagonist: -6; CHO-K1 Ca PAM: 9; CHRM1 PAM: 4

What do the screens show for `NNC(=O)c1ccc(CN2C(=O)c3cccc4cccc2c34)cc1`?
CHO-K1 Ca ag: 1; CHO-K1 Ca antag: -5; CHRM1 agonist: 34*; CHRM1 antagonist: -12; CHO-K1 Ca PAM: 14; CHRM1 PAM: 15

Results for CCCOc1ccc(/C=N/NC(=O)c2ccc3c(c2)OCO3)c(OCCC)c1 ?
CHO-K1 Ca ag: 0; CHO-K1 Ca antag: -12; CHRM1 agonist: 4; CHRM1 antagonist: -28; CHO-K1 Ca PAM: -8; CHRM1 PAM: 32*

Results for COc1ccc(C(=O)OCC(=O)Nc2c(C)cccc2C)c(OC)c1OC ?
CHO-K1 Ca ag: 2; CHO-K1 Ca antag: -8; CHRM1 agonist: 1; CHRM1 antagonist: -10; CHO-K1 Ca PAM: -3; CHRM1 PAM: 15

Results for Cc1ccc(O)c(NC(=O)c2ccc3c(c2)C(=O)N(Cc2cccnc2)C3=O)c1 ?
CHO-K1 Ca ag: 9; CHO-K1 Ca antag: 33*; CHRM1 agonist: 8; CHRM1 antagonist: 30; CHO-K1 Ca PAM: -25; CHRM1 PAM: 1

What do the screens show for `COc1cccc(S(=O)(=O)NCc2ccc(C(=O)Nc3ccc(Cl)c(Cl)c3)cc2)c1`?
CHO-K1 Ca ag: 1; CHO-K1 Ca antag: 11; CHRM1 agonist: -3; CHRM1 antagonist: 10; CHO-K1 Ca PAM: -8; CHRM1 PAM: -6

Results for CCCC(C(=O)NCCC(C)C)N(Cc1ccccc1)C(=O)c1snc(C(N)=O)c1N (configuration not stated) ?
CHO-K1 Ca ag: 1; CHO-K1 Ca antag: -6; CHRM1 agonist: -6; CHRM1 antagonist: -14; CHO-K1 Ca PAM: 16; CHRM1 PAM: 7

Results for Cc1nc2c(OCc3ccc(C(F)(F)F)cc3)cccn2c1N(C)CC1CC1 ?
CHO-K1 Ca ag: 7; CHO-K1 Ca antag: 9; CHRM1 agonist: -4; CHRM1 antagonist: 36*; CHO-K1 Ca PAM: -3; CHRM1 PAM: -33

What do the screens show for `O=C(Nc1ccncc1)c1ccccc1F`?
CHO-K1 Ca ag: 0; CHO-K1 Ca antag: -6; CHRM1 agonist: -2; CHRM1 antagonist: -19; CHO-K1 Ca PAM: 1; CHRM1 PAM: 3
